HP1b binding inh = HP1-beta chromodomain-methylated histone interaction inhibition; P83916; AlphaScreen HP1-beta / biotin-H3K9me3 peptide binding; Potency, µM (highest dose often 114 µM), for the others: at the top dose activity change, negative = inhibition, actives largely listed as inhibitors; 390,000 tested, 0.56% active; AID 540317; also: nearly all actives have a fitted effect of over 70% in size
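HP1-beta protein (50 nM final) preincubated 30 min at room temperature with biotinylated H3(1-18)K9me3 peptide (50 nM) in PBS pH 7.4, 0.01% Tween-20, then compound added for 30 min. AlphaScreen streptavidin donor/nickel chelate acceptor beads (10 ug/mL final), 30 min dark, luminescence read.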
BAZ2B block = blocks human BAZ2B. AlphaScreen BAZ2B-H3K14Ac peptide displacement. 360,000 tested, 4.4% active. Q9UIF8. Potency, µM (top dose mostly 114 µM), without a hit: top-dose activity change, negative = inhibition, usual class: inhibitors; also: % is scaled to controls: 0 for no effect and ±100 for the full control effect; nearly all actives have a fitted effect of over 60% in size
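Protein-peptide AlphaScreen: BAZ2B 50 nM, b-H3K14Ac 50 nM, 1x PBS pH 7.4 + 0.01% Tween-20. Preincubation 30 min RT; cpd 30 min RT (top 110 uM); beads 20 min RT, light-protected.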
G9a block = blocks human histone lysine methyltransferase G9a; Q96KQ7; AID 504332; 350,000 tested, 8.8% active; G9a H3K9 monomethylation, AlphaScreen, 2 h; Potency, µM (doses to about 102 µM), inactives show at the highest dose activity, negative = inhibition, actives largely listed as inhibitors; also: % is scaled to controls: 0 for no effect and ±100 for the full control effect; nearly all actives have a fitted effect of over 75% in size
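Compounds were preincubated with 20 nM G9a for 15 min, after which biotinylated H3K9 peptide (500 nM) and SAM (20 uM) started a 2 h room-temperature reaction. Monomethylated product was quantified by antibody-based AlphaScreen chemiluminescence.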
Sfp PPTase inh = inhibitors of Bacillus subtilis Sfp phosphopantetheinyl transferase | 310,000 tested, 3.5% active | Potency, µM, inactives show largest response in the series, negative = inhibition, actives largely listed as inhibitors | AID 1490 | Biochemical Sfp PPTase activity, qHTS;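 also: the enzyme is Sfp with the accession as filed and its product quenches rhodamine fluorescence; 0% = enzyme reaction without inhibitor and -100% = no enzyme wells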
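Fluorescence-quenching assay with 15 nM Sfp, 5 uM rhodamine-CoA and 12.5 uM BHQ-2-labelled ybbR peptide in pH 7.6 Hepes/MgCl2 buffer. Enzyme was pre-incubated with compound for 15 min at room temperature. Rate was taken from the 30-min fluorescence change (525/598 nm).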
JMJD2A Tudor inh = inhibitors of human JMJD2A Tudor domain; Potency, µM (titrated, usually from 114 µM), for the others: at the highest dose activity change, negative = inhibition, usual class: inhibitors; O75164; 390,000 tested, 4.4% active; AlphaScreen JMJD2A-Tudor / H3K4me3 peptide binding; also: % is scaled to controls: 0 for no effect and ±100 for the full control effect; nearly all actives have a fitted effect of over 50% in size
* marks the source's active call; other numbers are inactive results; ? = inconclusive; . = not tested or not shown; [ ] = another dose, or the depositor's remark. An excerpt weighted towards active compounds, which were near 12% of everything screened. Calls follow the shape of the dose curve; as a rule, active = well fitted curve in the direction sought with a large enough effect; inconclusive = small, poorly fitted or top-dose-only effect, or another doubt; inactive = no such curve, though single readings can be large; an effect the other way counts as inactive or inconclusive. Potency is read from the fitted curve at half-maximal effect.

SMILES	HP1b binding inh	BAZ2B block	G9a block	Sfp PPTase inh	JMJD2A Tudor inh
CCCN(CCC)CC(C)(C)NS(=O)(=O)c1ccc(Cl)cc1	?	?	?	-28%	2.5µM*
N#CCCN(C(=S)NC(=O)c1ccco1)c1ccccc1F	-20%	-24%	25µM*	22µM*	-33%
CCOC(=O)CNC(=O)O[C@@H]1C(=O)c2cc(Br)ccc2O[C@H]1c1cccc(OC)c1	.	.	.	-12%	.
CCOc1ccc(N2CC(NC(=O)C3CCCC3)CC2=O)cc1 (configuration not stated)	-6%	2%	-3%[59 µM]	.	-12%
COc1cc(NC(=O)COc2ccc(Cl)cc2)ccc1NC(=O)C(C)C	4%	-16%	25µM*	31%	-11%
COc1ccc(-c2cn3cccnc3n2)cc1NC(=O)c1ccc(Br)o1	36%	?	2.8µM*	?	?
Cc1ccc(-c2cc3c(nn2)-c2ccccc2C3=O)cc1	-2%	?	.	6%	-17%[11.4 µM]
O=C(CSc1ccc(Cl)cc1)N1CCOCC1	41%	2%	4%[12.7 µM]	14%	-17%
CCN1CCN(CCCN(Cc2ccco2)C(=S)Nc2cc(Cl)ccc2C)CC1	4%	-9%	28µM*	-87%	-8%
Cc1cc2cc(CNC(=S)NCc3ccccc3)ccc2n1C	?	25µM*	?	11%	50µM*
COc1cc(NC(=O)c2ccc(F)cc2)c(OC)cc1NC(=O)CN1CCCCC1	16%	-18%	50µM*	-10%	-19%
N/C(=N\O)c1cn(Cc2ccccc2Cl)c2ccccc12	-2%	-31%	-7%	1%	-20%
Cc1cccc(NC(=O)c2cccc3c2-c2ccccc2C3=O)n1	9%	-25%	?	11%	-12%
CC1=C(C(=O)Nc2ccccc2)C(c2ccc(Br)cc2)n2nc(CCCO)nc2N1 (configuration not stated)	31%	4%	-8%[59 µM]	.	9%
O=C(Nc1cccc(C(=O)O)c1)Nc1ccccc1Cl	36%	-3%	-5%	5%	1%
CCN(CC)CCNc1ncnc2c1sc1nc(N3CCCC3)c3c(c12)CC(C)(C)OC3	?	45µM*	?	-22%	?
COC(=O)c1cc(C)nc2c1c(=O)nc(SCc1ccccc1Cl)n2C1CC1	19%[57 µM]	-5%	-20%[59 µM]	.	-25%
CCOc1cc(N2CCOCC2)c(OCC)cc1NC(=O)CSc1n[nH]c(N)n1	19%	?	-40%	-1%	-4%
NNc1nc2c(F)cc(F)cc2s1	-59%	50µM*	?	-20%	79µM*
CCC(C)n1c(OC)nc2c1c(=O)n(C)c(=O)n2C (configuration not stated)	-14%	-3%	-15%	21%	11µM*
CCc1ccc(C(C)NC(=O)c2cccs2)cc1 (configuration not stated)	-3%	.	.	.	-7%
O=C(O)c1ccc(N2C(=O)c3cccc4cccc(c34)C2=O)cc1	34%	21%	.	7%	-12%
COc1ccc(C(=O)c2c(N)sc3c2CCN(C(=O)OC(C)(C)C)C3)cc1	0%	?	?	79µM*	?
COc1cc(OC)cc(C(=O)NNc2nc3cc4c(cc3s2)OCO4)c1	17%	?	?	79µM*	?
CCN(CC)CCN(Cc1cc2ccc(C)c(C)c2[nH]c1=O)C(=S)NCc1ccco1	?	?	50µM*	56µM*	?
SMILES	HP1b binding inh	BAZ2B block	G9a block	Sfp PPTase inh	JMJD2A Tudor inh
O=C(CSc1nnc(CNC(=O)c2ccc(F)cc2)o1)Nc1nccs1	35%	79µM*	.	2%	-35%
Cc1ccc(C)c(NC(=S)N2CCN(c3cccc(C(F)(F)F)c3)CC2)c1	20%	2%	4%[59 µM]	22%	0%
COC(=O)C1CCN(C2=C(NS(=O)(=O)c3ccc(Cl)cc3)C(=O)c3ccccc3C2=O)CC1	?	11µM*	-175%[59 µM]	-15%	?
Nc1nc(-c2ccccc2)cn1/N=C/c1ccccc1	?	-24%	50µM*	10%	-34%
CC1CC(C)CN(C(=O)CN2C(=O)NC3(CCCCCCC3)C2=O)C1 (configuration not stated)	7%	9%	-30%[12.7 µM]	.	2%
CC(C)CN1C(=O)/C(=C(/C#N)C(=O)NC2CCCCC2)c2ccccc21	9%	?	?	7.1µM*	?
O=S(=O)(c1ccc2nc(N3CCN(c4ccccc4F)CC3)ccc2c1)N1CCCCC1	17%[57 µM]	-16%	18µM*	-5%	5%
CSc1ncccc1C(=O)OCC(=O)c1cc(C)n(CC2CCCO2)c1C (configuration not stated)	?	-29%	?	-2%	?
CC1=CC(C)(C)n2c(O)c(N=N)c3cc(C)cc1c32	?	45µM*	?	-12%	50µM*
COc1ccc(NC(=O)CCCN2C(=O)/C(=C\c3ccco3)SC2=S)cc1	-13%	?	-7%[59 µM]	?	-29%
COc1cc(C(=S)N2CCOCC2)ccc1OC(=O)Cc1ccc(F)cc1	6%	-8%	?	2%	-15%
O=C(c1ccccc1)N1CCN(C(=O)c2cccnc2)CC1	20%	1%	?	-3%	1%
CC(=O)Nc1ccc(NC(=O)Cn2cc3c(n2)CCCCC3)cc1	38%	-35%	16µM*	.	-17%
CCOC(=O)C1=C(Cc2ccc(OC)cc2)C(=O)c2ccccc2C1=O	18µM*	22µM*	2.8µM*	10µM*	40µM*
COC(=O)[C@@H](N)CS	-25%	-31%	8.9µM*	11µM*	?
Cc1c(CN(C)CCc2ccccc2)c(=O)n(-c2ccccc2)n1C	?	?	4µM*	10%	3.5µM*
COCC(=O)N1CCC2(CC1)CN(c1ccncc1)C2	.	.	-16%[12.7 µM]	14%	.
CCC(C(=O)Nc1cc(Cl)ccc1OC)n1nc(-c2ccccc2)ccc1=O (configuration not stated)	28%	-1%	4%[59 µM]	.	-22%
CCN1CCN(c2nc(Nc3ccc(C)c(C)c3)nc(N)c2[N+](=O)[O-])CC1	?	?	10µM*	11%	?

Screens: PubChem BioAssay, National Center for Advancing Translational Sciences (NCATS)
